Data as given in the supplement of paper PMC9023506.
Where a name gives a salt, the structure may show the parent alone.

tested on: Danio rerio larvae (5 dpf); test: startle response to 20-s acoustic pulses, difference vs DMSO (percentage points (treated minus DMSO)); higher = more of the behaviour than the DMSO vehicle control; details: 10 µM; exposure time: 3 h pre-incubation + 3 h imaging
Outline: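 Library drugs were diluted 1000× from DMSO stocks into egg water to reach 10 µM and applied to 5-dpf wild-type zebrafish larvae in 96-well ProxiPlates, 48 larvae per drug. The larvae stayed exposed for 3 h before imaging and for the 3 h of imaging at 28.5 °C. Behaviour scores, given in percentage points, are the treated mean minus the vehicle mean for movement and upper-half location.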

Compound	startle response to 20-s acoustic pulses
CCCCC1=NC2(CCCC2)C(=O)N1Cc1ccc(-c2ccccc2-c2nnn[nH]2)cc1 [Irbesartan]	1.39
C[C@]12CCC(=O)C=C1CC[C@@H]1[C@@H]2[C@@H](O)C[C@@]2(C)[C@H]1CC[C@]2(O)C(=O)CO [Hydrocortisone]	0.897
CN1CC[C@@H](NC(=O)Nc2ccc(C#N)cc2)C[C@@H]1c1nc2ccccc2[nH]1	-5.85
CC(C)c1nc(CN(C)C(=O)N[C@H](C(=O)N[C@@H](Cc2ccccc2)C[C@H](O)[C@H](Cc2ccccc2)NC(=O)OCc2cncs2)C(C)C)cs1 [Ritonavir]	1.92
COCCc1ccc(OCC(O)CNC(C)C)cc1 (configuration not stated) [Metoprolol tartrate]	6.66
CCOc1cc(CC(=O)N[C@@H](CC(C)C)c2ccccc2N2CCCCC2)ccc1C(=O)O [Repaglinide]	-5.51
OC(CNCC(O)C1CCc2cc(F)ccc2O1)C1CCc2cc(F)ccc2O1 (configuration not stated) [Nebivolol hydrochloride]	-6.21
Cc1cccc(C)c1OCC(C)N (configuration not stated) [Mexiletine hydrochloride]	0.873
CNC(=O)c1ccccc1Sc1ccc2c(/C=C/c3ccccn3)n[nH]c2c1 [Axitinib]	-7.73
O=C(O)c1cc(/N=N/c2ccc(S(=O)(=O)Nc3ccccn3)cc2)ccc1O [Sulfasalazine]	-1.02
COc1cc(Nc2c(C#N)cnc3cc(OCCCN4CCN(C)CC4)c(OC)cc23)c(Cl)cc1Cl [Bosutinib]	-0.606
CC#C[C@]1(O)CC[C@H]2[C@@H]3CCC4=CC(=O)CCC4=C3[C@@H](c3ccc(N(C)C)cc3)C[C@@]21C [Mifepristone]	0.769
N#Cc1ccc(C(c2ccc(C#N)cc2)n2cncn2)cc1 [Letrozole]	5.37
CCOC(=O)C1=C(C)NC(C)=C(C(=O)OC)C1c1cccc(Cl)c1Cl (configuration not stated) [Felodipine]	9.85
Cc1ccsc1C(=CCCN1CCC[C@@H](C(=O)O)C1)c1sccc1C [Tiagabine hydrochloride]	5.98
Nc1ncn([C@@H]2O[C@H](CO)[C@@H](O)[C@H]2O)c(=O)n1 [5-Azacytidine]	2.64
CCOc1ccccc1OCCN[C@H](C)Cc1ccc(OC)c(S(N)(=O)=O)c1 [Tamsulosin hydrochloride]	3.87
